{"source": "PubChem BioAssay (EPA / NIEHS)", "note": "Values joined by “and” are separate entries in the source; they are usually repeats but may differ in a detail not shown here. Identical values can stand only once. Some structures have more than one record in an assay (separate samples or runs), and their calls can disagree. Active and inactive are the calls of the source. Rule for the calls: active = hit-call score of the fitted dose curve at least 0.9, where 1 is the maximum; inactive = score below 0.9."}
{"read-out": "Intercellular Adhesion Molecule 1 (ICAM1), ICAM1 (gene 3383)", "assay": "BSK_KF3CT_ICAM1: BioMAP Diversity Plus: KF3CT Assay for Intercellular Adhesion Molecule 1 (ICAM1) Biomarker Activity (AID 2283067)", "conditions": "primary human keratinocytes with fibroblasts; actives raise or lower the signal", "protocol": "BSK_KF3CT is a cell-based, multiplexed-readout assay that uses keratinocytes and foreskin fibroblasts, a human skin primary cell co-culture, with measurements taken at 24 hours after chemical dosing in a 96-well plate.BSK_KF3CT_ICAM1 is an assay component measured in the BSK_KF3CT assay. It measures ICAM-1 antibody related to regulation of gene expression using ELISA technology.Data from the assay component BSK_KF3CT_ICAM1 was analyzed into 1 assay endpoint. This assay endpoint, BSK_KF3CT_ICAM1, was analyzed with bidirectional fitting relative to DMSO as the negative control and baseline of activity. Using a type of binding reporter, gain or loss-of-signal activity can be used to understand changes in the signaling as they relate to the gene ICAM1. Furthermore, this assay endpoint can be referred to as a primary readout, because this assay has produced multiple assay endpoints where this one serves a signaling function. To generalize the intended target to other relatable targets, this assay endpoint is annotated to the cell adhesion molecules intended target family, where the subfamily is Immunoglobulin CAM.\nThe levels of cell surface (or secreted, indicated by the prefix \"s\") biomarker endpoints were measured by ELISA. Overt cytotoxicity to cells in confluent adherent cultures (all systems other than the BT system) was assessed by measuring total protein levels using sulforhodamine B (SRB) staining in parallel cultures at the time of biomarker measurements, indicated as SRB endpoints. For proliferation assays for adherent cell types, individual cell types are cultured at sub-confluence and relative cell numbers quantified by SRB staining at time points optimized for each system (48 h: 3C and CASM3C systems; 72 h: BT and HDF3CGF systems; 96 h: SAg system). SRB was performed by staining cells with 0.1% SRB after fixation with 10% TCA and reading wells at 560 nm.Viability and proliferation of PBMC (T cells) was quantified by Alamar Blue reduction for the SAg and BT systems. For PBMC viability (referred to as PBMC Cytotoxicity within the assay endpoint names), cells were plated (75,000/well in a 96-well plate) and then chemical samples added for 1 h before addition of activators, SEB and TSST-1 (20 ng/mL final concentration each). Cells were incubated for 90 h. Then, Alamar Blue (20 uL/well) (Invitrogen, Cat DAL1100) was added for 6 h, and the plates were read with a fluorescence microplate reader at 546/580 nm (excitation/emission). For PBMC proliferation, cells were plated and activated as above but incubated for only 16 h prior to addition of Alamar Blue. Plates were read after 6 h."}
{"smiles": "Cc1cc(-n2nc3ccc(Cl)cc3n2)c(O)c(C(C)(C)C)c1", "outcome": "inactive"}
{"smiles": "OC(C(F)(F)F)(C(F)(F)F)C(O)(C(F)(F)F)C(F)(F)F", "AC50": "48.3 µM (active)", "outcome": "inactive"}
{"smiles": "Sc1nc2ccccc2s1", "outcome": "inactive"}
{"smiles": "COC(=O)/C=C\\C(=O)OC", "outcome": "inactive"}
{"smiles": "CCCCCCCCCC/C=C/C1CC(=O)OC1=O", "note": "(stereo not drawn)", "outcome": "inactive"}
{"smiles": "Oc1cccc2ccccc12", "outcome": "inactive"}
{"smiles": "CC[N+](CC)(CC(=O)Nc1c(C)cccc1C)Cc1ccccc1", "note": "(tested in a mixture with another compound)", "outcome": "inactive"}
{"smiles": "CN(C)CCC(c1ccc(Cl)cc1)c1ccccn1", "note": "(stereo not drawn)", "outcome": "inactive"}
{"smiles": "COc1ccc(C(=O)c2ccccc2O)c(O)c1", "outcome": "inactive"}
{"smiles": "C1CN(CCOCCN2CCOCC2)CCO1", "outcome": "inactive"}
{"smiles": "O=C(C(=O)c1ccccc1)c1ccccc1", "outcome": "inactive"}
{"smiles": "CC(C)CC(=O)CC(C)CC(C)C", "note": "(stereo not drawn)", "AC50": "31.8 µM (active)"}
{"smiles": "CC(C)C1OCCN1CCOC(=O)NCCCCCCNC(=O)OCCN1CCOC1C(C)C", "note": "(stereo not drawn)", "outcome": "inactive"}
{"smiles": "Cc1cccnc1", "outcome": "inactive"}
{"smiles": "CCCCCCC(O)CCCCCCCCCCC(=O)OC", "note": "(stereo not drawn)", "outcome": "inactive"}
{"smiles": "CCCCCCCCCCCCCCCCCC[N+](C)(C)C", "AC50": "3.6 µM (active)"}
{"smiles": "CCC(C)=NO", "outcome": "inactive"}
{"smiles": "CCCCC(CC)COC(=O)C=Cc1ccc(OC)cc1", "note": "(stereo not drawn)", "outcome": "inactive"}
{"smiles": "CN(C)Cc1cc(C(C)(C)C)c(O)c(C(C)(C)C)c1", "outcome": "inactive"}
{"smiles": "CCCCCCCCCCC1CO1", "note": "(stereo not drawn)", "AC50": "29.3 µM (active)"}
{"smiles": "O=[N+]([O-])c1cc(S(=O)(=O)Nc2ccccc2)ccc1Nc1ccccc1", "AC50": "32.8 µM (active) and 32.4 µM (active)"}
{"smiles": "CN(C)c1ccc(C(c2ccccc2)c2ccc(N(C)C)cc2)cc1", "outcome": "inactive"}
{"smiles": "CC[N+](CC)(CC(=O)Nc1c(C)cccc1C)Cc1ccccc1", "outcome": "inactive"}
{"smiles": "COc1ccccc1Oc1c(NS(=O)(=O)c2ccc(C(C)(C)C)cc2)nc(-c2ncccn2)nc1OCCO", "outcome": "inactive"}
{"smiles": "CCC[Si](OC(C)=O)(OC(C)=O)OC(C)=O", "outcome": "inactive"}
{"smiles": "COc1cc(CNC(=O)CCCC/C=C/C(C)C)ccc1O", "outcome": "inactive"}
{"smiles": "Cc1c(C(N)=O)cc([N+](=O)[O-])cc1[N+](=O)[O-]", "outcome": "inactive"}
